This is a sample that favours compounds with a hit; in the whole collection about 1.4% have one here.
RAD52 anneal inh: RAD52 (human) annealing inhibition. recombinant RAD52 DNA annealing, FRET fluorescence. hit rate 0.46% among 360,000. P43351. inhibition, % at 18.7 µM;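 active means every replicate showing at least 50% inhibition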
Target sequence (P43351 whole entry, looked up): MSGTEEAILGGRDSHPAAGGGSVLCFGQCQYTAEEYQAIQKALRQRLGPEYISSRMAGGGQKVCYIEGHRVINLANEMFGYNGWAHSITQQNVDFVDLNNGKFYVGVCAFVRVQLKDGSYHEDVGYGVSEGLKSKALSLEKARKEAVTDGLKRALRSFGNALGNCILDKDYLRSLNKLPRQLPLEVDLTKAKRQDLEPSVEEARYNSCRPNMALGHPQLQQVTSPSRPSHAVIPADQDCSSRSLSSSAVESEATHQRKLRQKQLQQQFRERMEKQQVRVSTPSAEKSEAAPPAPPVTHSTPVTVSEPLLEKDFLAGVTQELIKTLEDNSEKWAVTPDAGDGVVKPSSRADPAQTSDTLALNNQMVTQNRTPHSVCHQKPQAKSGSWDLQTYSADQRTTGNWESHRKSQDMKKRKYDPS
INS-1E GSIS act: GLuc luminescence reporter in INS-1E cells, primary screen for activators of glucose-dependent secretion of insulin | INS-1E GLuc reporter insulin secretion, 2-3 h | activation, % at 16.6 µM | hit rate 0.61% among 370,000;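 active means lowest replicate activation of at least 40%, so every replicate reaches that level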;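 further: 0% = median of neutral control wells and 100% = median of IBMX positive control wells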
AF4-AF9 inh: blocks AF4 peptide binding to human AF9; inhibition, % at 10 µM; hit rate 0.47% among 350,000; AlphaScreen, biotin-AF4 peptide binding to FLAG-AF9; AID 651704;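 active means every replicate reaching a set inhibition limit, whatever the replicate mean, cut at about 25% in these data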;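 further: 0% = plate neutral control median and 100% = total signal loss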
ERAP1 inh: inhibitors of human ERAP1 aminopeptidase | Q9NZ08 | recombinant ERAP1, Leu-AMC fluorescence, 60 min | inhibition, % at 10.7 µM | hit rate 0.15% among 340,000;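 active means mean replicate inhibition of at least 30%, or all replicates individually reaching that 30% level; inactive means mean below 30% and not every replicate reaching it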;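 further: 0% = neutral control wells and 100% = L-leucinethiol positive control wells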
RAD54 branch: inhibitors of human RAD54 branch migration; Q92698; RAD54 Holliday junction branch migration, FAM/BHQ fluorescence; inhibition, % at 10.4 µM; hit rate 0.14% among 360,000; AID 602329;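 active means mean normalized replicate activity at least 40 and at least half of replicates scoring 40 or more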;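 further: 0% = median of neutral control wells and 100% = median of positive control wells; inhibitors cause a drop in the FAM fluorescence signal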
PGC1a acetyl inh: lowers PGC1a acetylation signal in U2OS cells; AlphaScreen anti-acetyl-lysine; with virally co-expressed GCN5 acetyltransferase; hit rate 0.17% among 350,000; inhibition, % at 15.6 µM; AID 651687;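 active means every replicate shows inhibition of at least 40%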;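 further: 0% = neutral control wells and 100% = positive control wells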
* = called active by the depositor.

Results for CC(=O)NC(C)c1ccc(Cl)c(Cl)c1 (stereo not drawn) ?
INS-1E GSIS act: -6.2; RAD54 branch: 2.7; PGC1a acetyl inh: 9.0

What do the screens show for `CC(C)c1ccc(OC(=O)c2cccc(S(=O)(=O)N3CCN(C)CC3)c2)cc1`?
RAD52 anneal inh: 3.6; INS-1E GSIS act: -33.1; AF4-AF9 inh: 6.8; ERAP1 inh: 105.8*; RAD54 branch: -2.9; PGC1a acetyl inh: 1.8

What do the screens show for `CN(C)C(=O)C[C@H]1C=C[C@H](NC(=O)C2CC2)[C@@H](CO)O1`?
RAD52 anneal inh: -6.6; INS-1E GSIS act: 11.7; AF4-AF9 inh: -0.2; ERAP1 inh: -1.0; RAD54 branch: 0.6; PGC1a acetyl inh: 7.2

What do the screens show for `CCn1c(-c2ccccc2)csc1=Nc1ccc(O)cc1`?
RAD52 anneal inh: -6.8; INS-1E GSIS act: -9.5; AF4-AF9 inh: 48.7*; ERAP1 inh: 8.3

How did Oc1ccc(C=Nc2ccc(N3CCOCC3)cc2)c(O)c1 do in these assays?
RAD54 branch: 1.5; PGC1a acetyl inh: 64.2*

How did CN(C)CC(=O)N1CC2(C1)[C@H](c1ccccc1)[C@H](CO)N2Cc1ccccc1F do in these assays?
RAD52 anneal inh: -7.5; INS-1E GSIS act: 1.1; AF4-AF9 inh: -26.3; ERAP1 inh: -5.9; PGC1a acetyl inh: 0.5

What do the screens show for `O=C(C[C@H]1C=C[C@@H](NC(=O)Cc2cccnc2)[C@@H](CO)O1)Nc1ccc(-c2ccccc2)cc1`?
RAD52 anneal inh: -9.1; INS-1E GSIS act: -3.4; AF4-AF9 inh: 2.5; ERAP1 inh: 2.1; PGC1a acetyl inh: 3.0

How did O=C1N[C@H](Cc2ccccc2)COCc2cn(nn2)CC[C@H]1Cc1ccc(-c2ccccc2)cc1 do in these assays?
INS-1E GSIS act: -14.5

Results for CCCCN(C(=O)COC(=O)c1ccc(C)s1)c1c(N)n(CCC)c(=O)[nH]c1=O ?
RAD52 anneal inh: 4.1; INS-1E GSIS act: 3.6; AF4-AF9 inh: -0.6; ERAP1 inh: 0.5

How did O=C(NC1CCCC1)N1CCCCN2[C@@H](CO)[C@@H](c3ccc(/C=C/c4ccccc4)cc3)[C@@H]2C1 do in these assays?
RAD52 anneal inh: 10.1; INS-1E GSIS act: 0.3; AF4-AF9 inh: 27.9*; ERAP1 inh: 2.6; RAD54 branch: 1.6; PGC1a acetyl inh: -3.1

How did CCOC(=O)CN1C(=O)[C@]2(OCCC=C[C@H]2C)c2ccccc21 do in these assays?
RAD52 anneal inh: -16.9; INS-1E GSIS act: 350.8*; ERAP1 inh: -2.4

Results for CNC(=O)C[C@@H]1CC[C@@H]2[C@@H](COc3ccc(NS(=O)(=O)c4cccc(F)c4)cc3C(=O)N2C)O1 ?
RAD52 anneal inh: -4.5; INS-1E GSIS act: 6.3; AF4-AF9 inh: -0.4; ERAP1 inh: -0.8; RAD54 branch: -13.1; PGC1a acetyl inh: -0.4

What do the screens show for `O=C(c1cccc(Cl)c1)C1CCCN(C(=O)c2ccc3c(c2)OCO3)C1` (stereo not drawn)?
RAD52 anneal inh: -4.6; INS-1E GSIS act: -16.5; AF4-AF9 inh: 31.0*; ERAP1 inh: -6.5; RAD54 branch: 6.6; PGC1a acetyl inh: 7.5

What do the screens show for `CCCCCc1ccc(OCCCC[n+]2ccccc2)c(CCCCC)c1`?
PGC1a acetyl inh: -4.2

What do the screens show for `CC1CCN(C(=O)CSc2nc(=O)n3cc(Cl)ccc3n2)CC1`?
RAD52 anneal inh: -35.6; INS-1E GSIS act: 78.5*; AF4-AF9 inh: -3.2; ERAP1 inh: 2.8

How did CCOc1cc(N2CCOCC2)c(OCC)cc1NC(=O)c1ccccc1C do in these assays?
RAD52 anneal inh: -36.2; INS-1E GSIS act: -18.1; AF4-AF9 inh: 7.1; ERAP1 inh: -0.3

What do the screens show for `O=C(NCC[C@H]1CC[C@H](NC(=O)c2cccnc2)[C@H](CO)O1)Nc1ccc(F)cc1`?
RAD52 anneal inh: 50.3*; INS-1E GSIS act: -4.3; AF4-AF9 inh: 22.0; ERAP1 inh: -0.2; RAD54 branch: -8.9; PGC1a acetyl inh: 2.4

Results for COc1ccc2nc(N3CCCC(C(=O)NCCCN4CCN(C)CC4)C3)sc2c1 (stereo not drawn) ?
RAD54 branch: -17.3; PGC1a acetyl inh: 70.2*

How did CCCCn1c(N)c(N(CCOC)C(=O)COC(=O)c2cc(CCC)c(C)s2)c(=O)[nH]c1=O do in these assays?
RAD52 anneal inh: -5.5; INS-1E GSIS act: -6.2; AF4-AF9 inh: 40.5*; ERAP1 inh: 13.2; PGC1a acetyl inh: 17.3

How did COc1ccc(OCc2nnc3n2N=C(c2ccc(OC)cc2)CS3)cc1 do in these assays?
RAD52 anneal inh: -8.1; INS-1E GSIS act: 44.7*; AF4-AF9 inh: 2.9; ERAP1 inh: -2.5; RAD54 branch: -16.5; PGC1a acetyl inh: -0.6

Results for O=C(CN1CCOCC1)Nc1ccc(Cl)c(Cl)c1 ?
RAD52 anneal inh: -0.8; INS-1E GSIS act: 10.0; ERAP1 inh: -1.1; RAD54 branch: 17.5

Results for NNc1nc(-c2ccccc2)c2cc(Cl)ccc2n1 ?
RAD52 anneal inh: 18.9; INS-1E GSIS act: 35.6; AF4-AF9 inh: 7.5; ERAP1 inh: -2.9

How did Cc1cccnc1NC(=O)c1ccc(S(=O)(=O)N2CCCCC2)cc1 do in these assays?
RAD52 anneal inh: 1.2; INS-1E GSIS act: 41.3*; AF4-AF9 inh: -3.7; ERAP1 inh: -2.1

Results for COC(=O)C1CCN(c2cc(Cl)nc(N)n2)CC1 ?
RAD52 anneal inh: -18.5; INS-1E GSIS act: 48.3*; AF4-AF9 inh: -3.1; ERAP1 inh: 1.5; RAD54 branch: -3.8; PGC1a acetyl inh: -0.8

Results for Cc1cc(NC(=O)c2cnn3cccnc23)no1 ?
RAD52 anneal inh: 10.8; INS-1E GSIS act: -2.1; AF4-AF9 inh: 3.2; ERAP1 inh: 1.8; RAD54 branch: -6.6; PGC1a acetyl inh: 0.3

Results for O=C(Nc1cccc(F)c1)N1CC(=O)N2[C@H](C1)[C@H](c1ccc(C#Cc3cccnc3)cc1)[C@@H]2CO ?
RAD52 anneal inh: -19.8; INS-1E GSIS act: -18.4; AF4-AF9 inh: -1.4; ERAP1 inh: 2.2; PGC1a acetyl inh: 20.9

What do the screens show for `N#Cc1cccc(-c2ccc3c(c2)[C@@H]2[C@@H](CCN2C(=O)C2CCCCC2)[C@@H](CO)N3)c1`?
RAD52 anneal inh: -137.3; INS-1E GSIS act: 14.8; AF4-AF9 inh: -1.3; ERAP1 inh: -0.1; RAD54 branch: -1.6; PGC1a acetyl inh: -2.7

How did COc1ccc(N2CCN(C3CCCN(S(=O)(=O)c4ccccc4)C3)CC2)cc1 (stereo not drawn) do in these assays?
RAD52 anneal inh: -8.2; INS-1E GSIS act: 1.7; AF4-AF9 inh: 6.0; ERAP1 inh: 2.7; RAD54 branch: -7.1; PGC1a acetyl inh: -1.1

Results for CN(C)Cc1ccccc1Sc1ccc2c(c1)CCCC2 ?
RAD52 anneal inh: 11.9; INS-1E GSIS act: 54.3*; AF4-AF9 inh: inconclusive; ERAP1 inh: 3.7; RAD54 branch: -2.8; PGC1a acetyl inh: -10.2

What do the screens show for `CCOC(=O)CN1NC2(CCCCCC2)NC1=S`?
RAD52 anneal inh: -13.2; INS-1E GSIS act: 8.4; AF4-AF9 inh: -0.5; ERAP1 inh: 35.4*; RAD54 branch: 8.5; PGC1a acetyl inh: -9.4
